Rows were chosen to be rich in hits. Some 18% of all compounds tested hit in one or more screens of this group.
CtBP-E1A inh: CtBP/E1A binding inhibition; AID 651724; AlphaScreen GST-E1A/His-CtBP binding, 1536-well; stronger effect = lower value; activity change, % (no concentration beside the values); 340,000 tested, 0.49% active; in the data active = activity change below about -65%; inconclusive = mostly about -30% to -63%
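AlphaScreen with 125 nM GST-E1A and 125 nM His-CtBP (5X stocks) in Tris pH 8.0, 300 mM NaCl, BSA, Tween 20, TCEP. Compounds preincubated 2 h at 37 deg C, then glutathione donor/nickel acceptor beads added for 1 h at 37 deg C in dark.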
TDP1 block: TDP1 (human) enzyme inhibition; recombinant TDP1, AlphaScreen DNA substrate cleavage; Potency, µM (highest dose often 130 µM), without a hit: top-dose activity change, negative = inhibition, actives largely listed as inhibitors; AID 485290; 350,000 tested, 0.28% active; note: potency is the fitted concentration of half-maximal effect; nearly all actives have a fitted effect of over 40% in size
Target sequence (Q9NUW8 whole entry, looked up): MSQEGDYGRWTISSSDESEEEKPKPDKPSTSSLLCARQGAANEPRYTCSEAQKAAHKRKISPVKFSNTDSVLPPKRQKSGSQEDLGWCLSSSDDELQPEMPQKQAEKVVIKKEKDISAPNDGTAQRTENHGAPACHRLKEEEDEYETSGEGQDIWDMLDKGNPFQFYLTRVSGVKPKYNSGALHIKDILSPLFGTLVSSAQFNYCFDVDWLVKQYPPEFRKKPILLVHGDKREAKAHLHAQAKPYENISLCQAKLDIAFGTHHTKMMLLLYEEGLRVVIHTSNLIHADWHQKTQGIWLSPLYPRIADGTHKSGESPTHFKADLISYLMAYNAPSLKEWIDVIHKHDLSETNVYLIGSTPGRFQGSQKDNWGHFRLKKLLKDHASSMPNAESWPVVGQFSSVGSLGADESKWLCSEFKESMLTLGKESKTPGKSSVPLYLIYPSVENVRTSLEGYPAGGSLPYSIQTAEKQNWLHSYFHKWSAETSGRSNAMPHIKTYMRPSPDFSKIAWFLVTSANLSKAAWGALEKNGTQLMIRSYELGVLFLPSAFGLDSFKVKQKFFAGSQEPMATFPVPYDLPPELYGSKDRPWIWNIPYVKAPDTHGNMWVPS
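Tdp1 1 nM final; 15 min RT w/ cpd; substrate 15 nM, 5 min; beads 10 ug/ml, 10 min; AlphaScreen read. Neg ctrl: no enzyme.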
TDP1 cell CPT: DT40-hTDP1 cell growth loss with CPT; chicken DT40 Tdp1-/-;hTDP1 cells + 20 nM CPT, ATP luminescence, 48 h; Potency, µM (top dose mostly 46.2 µM), for the others: top-dose activity change, negative = growth inhibition, actives largely listed as inhibitors; 420,000 tested, 12% active; AID 686979; note: potency is the fitted concentration of half-maximal effect; nearly all actives have a fitted effect of over 55% in size
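Chicken DT40 Tdp1-/- cells stably complemented with human TDP1 were seeded at 400 cells/well in medium containing 20 nM camptothecin, exposed to pin-transferred compounds, and grown at 37 °C for at least 48 hr. Viability was read as ATP luminescence.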
TDP1 cell noCPT: qHTS for Inhibitors of human tyrosyl-DNA phosphodiesterase 1 (TDP1): qHTS in cells in absence of CPT | DT40 Tdp1-/- hTDP1 cells, no CPT, ATP luminescence, 48 h | Potency, µM (series often up to 46.2 µM), without a hit: top-dose activity change, negative = growth inhibition, actives largely listed as inhibitors | 420,000 tested, 15% active | AID 686978, 2013; note: potency is the fitted concentration of half-maximal effect; nearly all actives have a fitted effect of over 55% in size
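Seeded 400 DT40-hTDP1 cells/well (vehicle DMSO, no 20 nM CPT); pinned compounds; ≥48 hr at 37 °C; CellTiter-Glo luminescence as viability measure.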
IL-1B inflam inh: inflammasome signaling inhibition, IL-1 beta readout; 360,000 tested, 4.7% active; activity change, % at 57.5 µM; AID 743279; THP-1 LPS/ATP IL-1B secretion, AlphaLISA, 16 h; stronger effect = lower value; in the data active = activity change below about -50%; inconclusive = mostly about -30% to -49%
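THP-1 cells pretreated 1 hr with compounds (up to 57.5 uM final), then stimulated with LPS (250 ng/mL final) plus ATP (1.25 mM final); secreted IL-1B measured by AlphaLISA after 16 hr, decreased signal indicating inhibition.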
Six1-Eya2 blk: blocks human Six1 binding to Eya2. Q15475+O00167. AlphaScreen GST-Six1/His-Eya2 binding, biochemical; stronger effect = lower value. activity change, % (no concentration beside the values). 360,000 tested, 0.56% active; in the data active = activity change below about -65%; inconclusive = mostly about -30% to -63%
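Six1/Eya2 binding was read as AlphaScreen signal after compounds were pinned into GST-Six1 plus His-tagged Eya2 (5X stock 250/500 nM) in pH 8.0 Tris/NaCl/TCEP buffer, beads added, then incubated 1 h, 37 C, dark.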
Active calls of the source: *; ? = inconclusive; . = no result given; [ ] = another dose, or the depositor's remark. Unless noted, calls come from the whole dose curve; as a rule, active = well fitted curve in the direction sought with a large enough effect; inconclusive = small, poorly fitted or top-dose-only effect, or another doubt; inactive = no such curve, though single readings can be large; an effect the other way counts as inactive or inconclusive. % is set by controls: 0 for no effect and ±100 for the full control effect.

SMILES	CtBP-E1A inh	TDP1 block	TDP1 cell CPT	TDP1 cell noCPT	IL-1B inflam inh	Six1-Eya2 blk
CCN(CC)C(=O)CSc1nc(-c2ccccc2F)nc2c1Cc1c(CO)cnc(C)c1O2	.	5%	3.7µM*	4.6µM*	.	.
CCOC(=O)c1c(C)[nH]c(C(=O)OCC(O)=C(C#N)c2nc3ccccc3[nH]2)c1C	-12	.	?	?	38	-10
CC(C)N1CC(O)=C(c2nc3ccccc3c(=O)[nH]2)C1=N	-6	0%	-11%	?	?	-9
COc1ccc(NC(=O)c2c(C)oc3ccc(O)c(CN4CCCC(C)C4)c23)cc1 (configuration not stated)	.	2%	26µM*	?	.	.
Cc1ccc(C2C(C(=O)c3cc4ccccc4o3)=C(O)C(=O)N2c2cc(C)on2)cc1 (configuration not stated)	-2	5%	?	?	-5	-9
C#CCOCCOCCOCCNc1nc(N2CCN(C(=O)CCCCCCCCCCNC(=O)[C@H]([C@@H](C)CC)n3cc(CCCCN=C(N)N)nn3)CC2)nc(N2CCN(C(=O)CCCCCCCCCCNC(=O)[C@H](CCCN=C(N)N)n3cc(C[C@@H](C)CC)nn3)CC2)n1	.	0%	.	.	.	.
S=C(NCCC(c1ccccc1)c1ccccc1)Nc1cccc(Cl)c1	0	7%	?	15µM*	0	0
CC1=CC(C)(C)N2C(=O)C3(C(C#N)=C(N)OC4=C3C(=O)CCC4)c3c(C)c(C)cc1c32 (configuration not stated)	-4	5%	-17%	?	-14	7
COc1ccccc1-c1nc(N)n[nH]1	5	6%	16%	8%	32	3
O=C(Nc1ccc2sccc2c1)c1cccc(N2C(=O)CCC2=O)c1	5	3%	7%	-1%	-4	-5
Cc1ccccc1Nc1cccc2nonc12	76	.	2%	-25%	-52*	137
CN1CCN(c2ccc([N+](=O)[O-])cc2C(=O)c2ccc(Br)cc2)CC1	-7	2%	2.3µM*	5.2µM*	-3	-2
O=C(Nc1ccc2c(c1)oc1ccccc12)C1CC1	1	4%	15µM*	9.2µM*	43	6
CCOC(=O)c1c(N2C(=O)C=CC2=O)sc(C)c1C	-12	5%	1.2µM*	2.6µM*	-96*	-13
COc1ccccc1Cn1c(=S)[nH]c2cc(C(=O)N3CCN(c4ccccc4OC)CC3)ccc2c1=O	.	0%	?	0%	0	8
O=C(NCc1ccc(Cl)cc1)C1CCN(S(=O)(=O)c2ccc(N3CCCC3=O)cc2)CC1	2	-10%	10µM*	?	-9	-1
COc1ccc(N(CC(C)C)S(=O)(=O)c2nnc(NC(=O)CC(C)C)s2)cc1	2	.	3.7µM*	?	11	2
COc1ccc(-c2cnc(C)o2)cc1S(=O)(=O)Nc1cccc(C(F)(F)F)c1	.	-6%	?	?	.	.
COc1ccc(-c2nc3c(c(SCC(=O)N4CCCCC4)n2)Cc2cc(Cl)ccc2O3)cc1	.	6%	-4%	1%	.	.
COc1cc(NC(=O)CSc2nc(=O)n(CCN3CCOCC3)c3c2CCCC3)cc(OC)c1	-28	1%	-4%	-16%	-6	-10
Nc1c(C(=O)Nc2ccc3c(c2)OCCO3)nnn1Cc1ccc(Br)cc1	0	8%	-11%	-28%	4	-5
Cc1cc(OCC(=O)NCCc2ccc(S(N)(=O)=O)cc2)c2c(C)cc(=O)oc2c1	.	2%	-4%	2%	-18	-1
CCOC(=O)c1c(NC(=O)CCCC(=O)O)sc2c1CCC2	0	7%	-6%	-6%	11	-2
C=C(C)C(=O)Oc1ccc(N=Nc2ccc(C)cc2)ccc1=O	-11	.	10µM*	2.9µM*	?	?
CN1C(C(=O)Nc2ccc(OC(F)(F)F)cc2)=CC(c2cccs2)=NS1(=O)=O	.	8%	?	3.7µM*	-4	-2
SMILES	CtBP-E1A inh	TDP1 block	TDP1 cell CPT	TDP1 cell noCPT	IL-1B inflam inh	Six1-Eya2 blk
CN(C)c1cccc(CNC(=O)c2csc([C@@H]3O[C@H](CO)[C@H](O)[C@H](O)[C@H]3O)n2)c1	5	.	0%	0%	23	-2
COc1ccc(C(=O)CN2C(=O)c3ccccc3C2=O)c(OC)c1	6	1%	-10%	14%	-15	1
CCN(CC)c1ccc(C(=C2C=CC(=[N+](CC)CC)C=C2)c2ccccc2)cc1	-8	28%	0.16µM*	0.15µM*	-120*	?
Cc1[nH]c(=O)[nH]c(=O)c1S(=O)(=O)N1CCN(c2ccccc2Cl)CC1	.	1%	-9%	-1%	.	.
S=C(Nc1ccc(CN2CCCCC2)cc1)Nc1cccc(Cl)c1Cl	-4	5%[56.1 µM]	?	18µM*	-12	-4
O=[N+]([O-])c1cc(Br)c2c(c1)CCN2	4	.	3%	-27%	8	-15
CCC(=O)N1CCc2cc(Br)cc(S(=O)(=O)N(C)c3ccc(OC)cc3OC)c21	-5	5%	18µM*	18µM*	6	-10
COc1ccc(N2C(=O)CC(NNC(=O)c3ccc(Br)s3)C2=O)cc1 (configuration not stated)	4	8%	14%	12%	-64*	-1
COc1ccc(Cc2nnc(SCc3nc4ccccc4c(=O)[nH]3)n2C)cc1	9	1%	-4%	-12%	17	-4
CCOc1cccc2cc(-c3csc(NC(=O)CCC(=O)N4CCC(C)CC4)n3)c(=O)oc12	6	-2%	?	16µM*	-2	-3
O=C(NCc1ccco1)C1CC(=O)N(c2cccc(Cl)c2)C1 (configuration not stated)	1	.	0%	-7%	-2	-4
COc1ccc(-c2ccc(CCC(=O)O)n2CC(C)C)cc1	3	3%	?	21µM*	38	0
CCOc1ccc2oc(C(=O)Nc3nccs3)c(C)c2c1	0	-9%	-26%	-20%	9	8
COc1cc(/C=C(\C#N)c2nc3ccccc3[nH]2)cc(Br)c1OCc1ccc(F)cc1	-2	9%	?	?	2	7
Cc1ccc(Cl)cc1NC(=O)C(=O)N1CCCCC1	.	0%	-1%	-12%	-9	-3
